An excerpt weighted towards active compounds, which were near 0.28% of everything screened.
Pin1 inhibitor: inhibitors of human Pin1; Pin1 FP peptide displacement, HiFluor488, 10 min; AID 504891; Potency, µM (series often up to 115 µM), for the others: at the top dose activity, negative = inhibition, hits mostly inhibitors; 0.009% of 390,000 active; active = well fitted inhibition curve with a large enough effect in the polarisation, with a control signal flat, not every such curve was filed as active; inconclusive = small, poorly fitted or top-dose-only effect, or effect the other way, or a change in a side signal; inactive = no such curve, though single readings can be large or run the other way; the % refers to the polarisation; also: potency is read from the fitted curve at half-maximal effect
Target sequence (Q13526 whole entry, looked up): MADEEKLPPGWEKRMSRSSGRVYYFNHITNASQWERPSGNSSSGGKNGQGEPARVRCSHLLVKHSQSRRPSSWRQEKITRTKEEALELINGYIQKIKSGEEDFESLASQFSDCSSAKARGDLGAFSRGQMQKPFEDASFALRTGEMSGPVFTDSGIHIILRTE
PI4K2A block: PI4K2A (human) kinase inhibition; AID 1346378; activity change, negative = inhibition, % at 76.9 µM; purified PI4K2A, ADP-Glo luminescence, 1 h; hits give low values; 0.13% of 420,000 active; Q9BTU6; in the data active = activity change below about -50%; inconclusive = mostly about -30% to -49%;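 also: -100% = wells without enzyme as full effect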
Target sequence (Q9BTU6 whole entry, looked up): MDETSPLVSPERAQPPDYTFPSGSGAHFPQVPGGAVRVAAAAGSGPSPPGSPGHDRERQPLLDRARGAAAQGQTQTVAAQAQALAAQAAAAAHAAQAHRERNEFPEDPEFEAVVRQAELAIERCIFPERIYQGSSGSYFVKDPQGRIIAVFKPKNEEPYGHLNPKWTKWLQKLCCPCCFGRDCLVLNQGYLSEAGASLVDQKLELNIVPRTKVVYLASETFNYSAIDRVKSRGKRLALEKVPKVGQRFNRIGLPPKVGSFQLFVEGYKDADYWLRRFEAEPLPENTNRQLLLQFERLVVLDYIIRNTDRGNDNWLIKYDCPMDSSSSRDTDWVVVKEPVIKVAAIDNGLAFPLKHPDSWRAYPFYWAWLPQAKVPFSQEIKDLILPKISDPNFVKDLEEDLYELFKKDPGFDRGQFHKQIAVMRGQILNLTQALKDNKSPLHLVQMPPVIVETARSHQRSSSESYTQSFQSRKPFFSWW
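PI4K2A activity was measured by ADP-Glo luminescence: enzyme (4 ug/mL stock) and phosphatidylinositol (1.2 mM stock) in Tris pH 7.5/MgCl2/EGTA/Triton X-100 buffer were reacted with ATP (300 microM stock) for one hour at ambient temperature.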
PGK inhibitor: blocks T. brucei phosphoglycerate kinase | P07378 | PGK/GAPDH coupled, Kinase-Glo luminescence, 60 min | Potency, µM (top dose mostly 57.5 µM), for the others: at the highest dose activity change, negative = inhibition, usual class: inhibitors | 0.043% of 380,000 active | AID 602233; also: potency is read from the fitted curve at half-maximal effect; nearly all actives have a fitted effect of over 60% in size
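Luminescent ATP detection (Kinase-Glo Plus) follows a 60-minute room-temperature incubation, with wells lacking PGK as controls. Buffer: 100 mM TEA (pH 7.6), 5 mM MgCl2, 0.01% Tween-20. Coupling enzyme GAPDH (100 nM final) supplies unstable 1,3-BPG in-well.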
Tb PFK inh: inhibitors of T. brucei phosphofructokinase; O15648; T. brucei PFK, ADP-Glo luminescence; Potency, µM (series often up to 57.5 µM), inactives show at the top dose activity, negative = inhibition, actives largely listed as inhibitors; 0.17% of 330,000 active;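 also: potency is read from the fitted curve at half-maximal effect; 0% = uninhibited 1x PFK enzyme wells and -100% = no-enzyme wells; nearly all actives have a fitted effect of over 60% in size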
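Luminescent ADP detection (ADP-Glo, two-step: ATP depletion then ADP-to-ATP conversion for luciferase) reported PFK activity after 45 min room-temperature reaction of 1.25 nM enzyme with 0.5 mM F6P and 0.1 mM ATP at pH 8.0.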
USP2a inh: USP2a (human) protease inhibition; O75604; USP2 core, Ub-CHOP2 coupled fluorogenic reporter, 485/531; Potency, µM (top dose mostly 38.3 µM), for the others: top-dose activity change, negative = inhibition, usual class: inhibitors; 0.01% of 330,000 active;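 also: potency is read from the fitted curve at half-maximal effect; plate controls were DMSO wells for no effect and full inhibition by NEM control for full effect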
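Cell-free coupled assay: 10nM USP2 core preincubated 30min RT with compound in Tris-HCl pH 8.0/CaCl2/CHAPS buffer, then 25nM Ub-CHOP2 and 25nM reporter substrate; fluorescence (Ex 485/Em 531) read after 60min RT, normalized to NEM inhibition, concentration-response curves fitted.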
* marks the source's active call; other numbers are inactive results; i = inactive; ? = inconclusive; . = no result shown; [ ] = another dose, or the depositor's remark. Unless noted, calls follow the shape of the dose curve; as a rule, active = well fitted curve in the direction sought with a large enough effect; inconclusive = small, poorly fitted or top-dose-only effect, or another doubt; inactive = no such curve, though single readings can be large; an effect the other way counts as inactive or inconclusive. Unless noted, % is scaled to controls: 0 for no effect and ±100 for the full control effect.

SMILES	Pin1 inhibitor	PI4K2A block	PGK inhibitor	Tb PFK inh	USP2a inh
CCN1CCCC1CN (stereo unspecified)	.	0.0	.	.	.
Nc1nc(N2CCN(C(=O)c3ccco3)CC2)nc2ccccc12	-4.9%	5.5	-9.2%	0.0%	0.8%
COC(=O)Cc1[nH]n(-c2nc3ccccc3s2)c(=O)c1C(C)=O	-14.1%	-53.0*	i	-3.5%	0.5%
O=C1N/C(=C\c2ccc(O)cc2)C(=O)c2ccccc21	3.7%	-50.2*	-14.8%	19.5%	-0.8%
COc1ccc(/C=N/Nc2snc(SC)c2C#N)cc1OC	?	-53.6*	-4.1%	-2.0%	4.2%
[O-][n+]1cccc2c(Br)cc(Br)c(O)c21	?	-11.3	i	-6.7%	0.3%
O=C(CCc1ccc(O)c(O)c1)N/N=C/c1ccc2c(c1)OCO2	?	-1.8	6.1%	4.26µM*	-0.5%
Cc1cc(C)c2c(=O)n(CC(=O)N3CCC(Cc4ccccc4)CC3)sc2n1	.	.	.	?	1.4%
CCc1oc2c(C)c(O)ccc2c(=O)c1-c1ccc2ccccc2n1	-0.3%	-51.6*	-1.0%	-5.4%	-0.6%
CC(C(=O)O)N1C(=O)/C(=C/C=C/c2ccco2)SC1=S (stereo unspecified)	.	?	7.94µM*	3.01µM*	?
CN(c1ccccc1)c1ccc(CNc2nn3c(=O)c4ccccc4nc3s2)cc1	-1.1%	.	.	.	.
O=C(O)COc1ccc2c(c1)O/C(=C\c1ccco1)C2=O	?	-21.6	28.2µM*	0.9%	0.3%
O=C(O)c1ccc(N/N=C/c2ccc3c(c2)OCO3)cc1	7.9%	-66.8*	?	-21.1%	0.0%
COc1ccc(C(=O)Nc2noc3ccccc23)cc1	-3.6%	-73.1*	.	.	.
Cc1occc1C(=O)N/N=C/c1ccc(-c2ccccc2)cc1	?	-77.9*	?	-16.8%	-0.4%
O=c1cc(-c2ccccc2)[nH]n1-c1ccccc1	4.8%	-7.6	-2.8%	.	.
O=C(c1ccccc1)c1cc(-c2ccccc2)on1	0.4%	-51.1*	?	-3.3%	-3.3%
Cc1ccc(NS(=O)(=O)c2ccc3c(c2)CCC(=O)N3)cc1Cl	-1.6%	.	.	.	.
O=C(c1cccc([N+](=O)[O-])c1)N1CCN(Cc2ccc3c(c2)OCO3)CC1	-1.8%	-69.3*	1.7%	-20.1%	-0.9%
CCOCC(=O)Nc1ccc(S(=O)(=O)Nc2nccs2)cc1	1.7%	-1.6	0.5%	1.3%	6.1%
CNc1ncnc(Sc2nc(N)nc3nc[nH]c23)c1[N+](=O)[O-]	4.2%	-5.2	-2.3%	.	.
Nc1nc(Sc2ccc([N+](=O)[O-])c3nonc23)c2[nH]cnc2n1	?	-52.2*	?	.	.
COc1ccc(/C=C2/C(=O)N(c3ccccc3)N=C2C)cc1OC	-6.2%	-29.9	-10.3%	3.7%	0.3%
Nc1nc(N2CCN(C(=O)c3ccco3)CC2)nc2ccc(Br)cc12	?	4.5	8.91µM*	1.2%	-0.4%
COc1ccc(C2Nc3ccccc3C(=O)N2Cc2ccccc2)cc1COc1ccc(F)cc1 (stereo unspecified)	-3.7%	.	.	.	.
SMILES	Pin1 inhibitor	PI4K2A block	PGK inhibitor	Tb PFK inh	USP2a inh
O=C(COc1ccccc1C(=O)N/N=C\c1ccc(O)c(O)c1)N/N=C/c1ccc(O)c(O)c1	?	-4.1	2.24µM*	?	0.2%
COC(=O)c1ccc(OC(=O)/C=C/c2ccco2)cc1	-9.1%	-13.1	i	-9.5%	-0.2%
OCCCc1nc2n(n1)C(c1ccccc1)C=C(c1ccc(F)cc1)N2 (stereo unspecified)	?	-66.4*	i	-3.9%	2.7%
CN(C)c1ccc(/C=N/NC(=O)c2ccccn2)cc1	-9.4%	-50.1*	?	?	1.4%
C=CCNc1nc(NCC=C)nc(N2CCN(C(c3ccc(F)cc3)c3ccc(F)cc3)CC2)n1	.	0.3	.	.	.
N#Cc1nc(Nc2cccc(Br)c2)nc(NC2CCCC2)n1	69.1%	.	.	.	.
O=c1[nH]c(Nc2ccccc2Cl)cc2ccccc12	-2.9%	-29.0	-6.9%	.	.
COc1ccc(C(=O)O/N=C(/C)c2cccs2)cc1	0.1%	-92.5*	?	?	-0.3%
COc1cc2c(cc1OC)CN(C(=O)[C@H](C)N[C@@H](CCc1ccccc1)C(=O)O)[C@H](C(=O)O)C2	.	-5.3	.	.	.
O=C(CSc1nc2ccccc2c2nc3ccccc3n12)NCc1ccco1	?	-53.5*	-10.1%	-1.6%	-0.7%
ON=Cc1cccn1-c1ccccc1	-1.7%	-1.6	-5.2%	0.0%	-0.9%
O=C1OCC2OC(O)C(O)C(O)C2OC(=O)c2cc(O)c(O)c(O)c2-c2c(O)c(O)c3oc(=O)c4c(c(O)c(O)c5oc(=O)c2c3c54)-c2c1cc(O)c(O)c2O (stereo unspecified)	.	.	.	0.953µM*	0.501µM*
COc1ccc(C2c3c(n(CCc4ccccc4)cnc3=N)Oc3ccc4ccccc4c32)cc1OC (stereo unspecified)	4.1%	.	.	.	.
Clc1ccc(-c2c[n+](Cc3ccc(Cl)c(Cl)c3)c3n2CCC3)cc1	.	.	.	12µM*	5.4%
CC(C)Oc1ccc(CCC(=O)N/N=C/c2ccc3c(c2)OCO3)cc1	2.7%	2.5	-3.4%	2.3%	0.7%
COc1ccc2c(c1)c(CC(=O)OC/C=C(\C)CC/C=C(\C)CCC=C(C)C)c(C)n2C(=O)c1ccc(Cl)cc1	.	-0.6	.	.	.
Cc1ccsc1C(=O)N/N=C/c1ccc2c(c1)OCO2	-4.8%	-53.6*	?	-25.7%	0.1%
COc1ccccc1/C=C/C=N/NC(=O)Cc1cccn1C	?	-7.2	i	0.5%	-2.4%
O=c1[nH]c(Nc2ccc(F)cc2)cc2ccccc12	?	-51.3*	-16.9%	-2.8%	0.4%
COc1ccc2nc(NC(=O)c3ccoc3C)sc2c1	-4.0%	-84.5*	?	-20.4%	0.8%
O=C(COc1ccc(Cl)cc1Cl)Nc1ccccn1	0.9%	-74.8*	?	16.9µM*	-1.2%
CN1CCC(N(Cc2ccccc2)c2ccccc2)CC1	.	0.1	.	.	.
COc1cccc(C2c3c(ncn(-c4ccccc4Cl)c3=N)Oc3ccc4ccccc4c32)c1 (stereo unspecified)	59.2%	.	.	.	.
Cc1ccc(C(=O)C(=O)O)cc1C	.	-1.8	.	.	.
